Assay results: PubChem BioAssay
Several values for one entry are separate records, joined by “and”; a condition that tells them apart may be missing. Identical values can stand only once. Records with an inconclusive call do not appear. Activity calls are given as the source filed them.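 Rule for the calls, unless noted: active = normalized viability below 100% at a tested concentration; inactive = the rest.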

How the values were obtained:
[1] = viability loss in pontine glioma line – cell-based, SU-DIPG-XVII, MIPE5.0, CellTiter-Glo, qHTS, dose response (AID 1347060; cut-off not given, nearly all actives have AC50 up to about 26 µM;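 note: cells exposed to compound for 48 hours before viability readout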); conditions: CellTiter-Glo ATP luminescence
[2] = growth inhibition of DIPG cells – cell-based, MIPE5.0 library, qHTS (AID 1347068; cut-off not given, nearly all actives have IC50 up to about 30 µM;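 for IC50: cells exposed to compound for 48 hours before viability readout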); conditions: SU-DIPG-XXV viability
[3] = liver-stage malaria parasite load reduction – cell-based, known kinase inhibitor set, luminescence, hepatoma host viability (AID 624392; call rule not given here;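 note: infected cells incubated roughly two days before readout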); conditions: Plasmodium liver stage in hepatoma cells, luciferase luminescence, concentration not given here; liver cell % of control: measured here: host liver cell viability; parasite % of control: stronger effect = lower value
[4] = viability loss in pontine glioma line – cell-based, SU-DIPG-XIII, MIPE4.0, CellTiter-Glo, qHTS, dose response (AID 1347061; cut-off not given, nearly all actives have AC50 up to about 37 µM;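 note: cells exposed to compound for 48 hours before readout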); conditions: CellTiter-Glo ATP luminescence
[5] = viability loss in pontine glioma line – cell-based, JHH-DIPG-1, MIPE4.0, CellTiter-Glo, qHTS, dose response (AID 1347062; cut-off not given, nearly all actives have AC50 up to about 27 µM;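 for AC50: cells exposed to compound for two days before readout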); conditions: JHH-DIPG-1 viability, CellTiter-Glo ATP luminescence
[6] = viability loss in pontine glioma line – cell-based, SU-DIPG-IV, MIPE4.0, CellTiter-Glo, qHTS, dose response (AID 1347063; cut-off not given, nearly all actives have AC50 up to about 30 µM;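 note: compound exposure lasted 48 hours before the viability readout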); conditions: CellTiter-Glo ATP luminescence
[7] = viability loss in pontine glioma line – cell-based, SU-DIPG-XIII, MIPE5.0, CellTiter-Glo, qHTS, dose response (AID 1347064; cut-off not given, nearly all actives have AC50 up to about 23 µM;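 for AC50: cells exposed to compound for 48 hours before the viability read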); conditions: CellTiter-Glo ATP luminescence
[8] = viability loss in pontine glioma line – cell-based, SU-DIPG-XXV, MIPE5.0, CellTiter-Glo, qHTS, dose response (AID 1347065; cut-off not given, nearly all actives have AC50 up to about 26 µM;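 note: cells exposed to compound for 48 hours before ATP readout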); conditions: CellTiter-Glo ATP luminescence
[9] = growth inhibition of DIPG cells – cell-based, MIPE4.0 library, CellTiter-Glo luminescence, qHTS (AID 1347066; cut-off not given, nearly all actives have AC50 up to about 30 µM;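 note: cells exposed to compound for 48 hours before readout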); conditions: SU-DIPG-VI viability, CellTiter-Glo ATP luminescence
[10] = JHH-DIPG-1 glioma cell viability, MIPE5.0 library, CellTiter-Glo luminescence, qHTS (AID 1347067; cut-off not given, nearly all actives have AC50 up to about 26 µM;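 note: cells exposed to compound for 48 hours before readout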); conditions: JHH-DIPG-1 glioma viability, CellTiter-Glo ATP luminescence
[11] = viability loss with induced miR-34 in A549 – imaging, A549 dox-inducible miR-34, nuclei and caspase counts, primary screen (AID 1347080;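 active = compounds whose cell count with miR-34 switched on is under 0.7 times the count with it off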); conditions: A549 miR-34 inducible, Hoechst nuclei count, 48 h
[12] = MELAS cybrid and Rieske KO viability enhancers – cell-based, MELAS cybrids, Rieske KO mouse fibroblasts, CellTiter-Glo, primary screen (AID 1508586;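 active = mean z-score across replicates of 1.96 or higher in either the MELAS or the Rieske mutant cell line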;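 note: z relative to plate mean and SD of compound and empty wells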); conditions: low glucose
[13] = drug combination growth inhibition, ovarian cancer – cell-based, oncology-focused library, rucaparib conditional, profiling panel (AID 1508598); conditions: patient-derived ovarian cancer cells, CellTiter-Glo viability, 144 h, stronger effect = lower value
[14] = at 0.000305 µM, OCI-C5x cells, with rucaparib 10 µM, 100% = cells with rucaparib alone
[15] = at 0.000305 µM, OCI-C5x cells, without rucaparib
[16] = at 0.000305 µM, OCI-P5x cells, with rucaparib 20 µM, 100% = cells with rucaparib alone
[17] = at 0.000305 µM, OCI-P5x cells, without rucaparib
[18] = at 0.00122 µM, OCI-C5x cells, with rucaparib 10 µM, 100% = cells with rucaparib alone
[19] = at 0.00122 µM, OCI-C5x cells, without rucaparib
[20] = at 0.00122 µM, OCI-P5x cells, with rucaparib 20 µM, 100% = cells with rucaparib alone
[21] = at 0.00122 µM, OCI-P5x cells, without rucaparib
[22] = at 0.00488 µM, OCI-C5x cells, with rucaparib 10 µM, 100% = cells with rucaparib alone
[23] = at 0.00488 µM, OCI-C5x cells, without rucaparib
[24] = at 0.00488 µM, OCI-P5x cells, with rucaparib 20 µM, 100% = cells with rucaparib alone
[25] = at 0.00488 µM, OCI-P5x cells, without rucaparib
[26] = at 0.0195 µM, OCI-C5x cells, with rucaparib 10 µM, 100% = cells with rucaparib alone
[27] = at 0.0195 µM, OCI-C5x cells, without rucaparib
[28] = at 0.0195 µM, OCI-P5x cells, with rucaparib 20 µM, 100% = cells with rucaparib alone
[29] = at 0.0195 µM, OCI-P5x cells, without rucaparib
[30] = at 0.0781 µM, OCI-C5x cells, with rucaparib 10 µM, 100% = cells with rucaparib alone
[31] = at 0.0781 µM, OCI-C5x cells, without rucaparib
[32] = at 0.0781 µM, OCI-P5x cells, with rucaparib 20 µM, 100% = cells with rucaparib alone
[33] = at 0.0781 µM, OCI-P5x cells, without rucaparib
[34] = at 0.313 µM, OCI-C5x cells, with rucaparib 10 µM, 100% = cells with rucaparib alone
[35] = at 0.313 µM, OCI-C5x cells, without rucaparib
[36] = at 0.313 µM, OCI-P5x cells, with rucaparib 20 µM, 100% = cells with rucaparib alone
[37] = at 0.313 µM, OCI-P5x cells, without rucaparib
[38] = at 1.25 µM, OCI-C5x cells, with rucaparib 10 µM, 100% = cells with rucaparib alone
[39] = at 1.25 µM, OCI-C5x cells, without rucaparib
[40] = at 1.25 µM, OCI-P5x cells, with rucaparib 20 µM, 100% = cells with rucaparib alone
[41] = at 1.25 µM, OCI-P5x cells, without rucaparib
[42] = at 5 µM, OCI-C5x cells, with rucaparib 10 µM, 100% = cells with rucaparib alone
[43] = at 5 µM, OCI-C5x cells, without rucaparib
[44] = at 5 µM, OCI-P5x cells, with rucaparib 20 µM, 100% = cells with rucaparib alone
[45] = at 5 µM, OCI-P5x cells, without rucaparib

O=C(/C=C/c1ccc(Cl)cc1)N1CCC2(CC1)CN(Cc1ccc(Cl)c(Cl)c1)C(=O)O2
active: AC50 [1] 18.6 µM
inactive: outcome [2]

O=C(CO)N1CCC(c2[nH]nc(-c3ccc(Cl)cc3)c2-c2ccncn2)CC1
inactive: parasite % of control [3] 11.9% and 26% and 30.9% | outcome [4] | outcome [5] | outcome [6] | outcome [7] | outcome [8] | outcome [9] | outcome [2]
88.6% and 86.6% and 97.2%: liver cell % of control [3]

CN(C)C1CCN(C(=O)c2ccc(NC(=O)Nc3nc(N4CCOCC4)nc(N4CCOCC4)n3)cc2)CC1
active: AC50 [4] 0.833 µM | AC50 [5] 0.166 µM | AC50 [6] 0.0469 µM | AC50 [7] 0.525 µM | AC50 [8] 0.295 µM | AC50 [9] 0.264 µM | AC50 [10] 0.525 µM | IC50 [2] 0.934 µM

Nc1ncnc2c1c(-c1cccc(OCc3ccccc3)c1)cn2C1CC(CN2CCCC2)C1 (stereo unspecified)
inactive: fold change ([11]; stronger effect = lower value, cell number ratio, induced over uninduced) 1.06 | z-score ([12]; MELAS cybrid survival, CellTiter-Glo 48 h, stronger effect = higher value) -0.449
1510: cell count ([11]; measured here: total cells with miR-34 induction, stronger effect = lower value)
0.635: z-score ([12]; Rieske KO mouse fibroblast survival, CellTiter-Glo 72 h)
active: AC50 [4] 16.6 µM | AC50 [5] 20.9 µM | AC50 [6] 20.9 µM | AC50 [7] 1.18 µM | AC50 [8] 0.934 µM | AC50 [9] 1.18 µM | AC50 [10] 18.6 µM | IC50 [2] 4.68 µM
0.675: fold change ([11]; measured here: relative caspase fold change +Dox/-Dox)
1430: cell count ([11]; measured here: total cells without miR-34 induction)

Cc1cc2c(F)c(Oc3ncnn4cc(OC[C@@H](C)O)c(C)c34)ccc2[nH]1
active: AC50 [1] 14.8 µM | IC50 [2] 14.8 µM | viability [13, 25] 99.9% | viability [13, 32] 99% | viability [13, 45] 97.4%
inactive: viability [13, 14] 117% | viability [13, 15] 131% | viability [13, 16] 112% | viability [13, 17] 105% | viability [13, 18] 131% | viability [13, 19] 128% | viability [13, 20] 112% | viability [13, 21] 109% | viability [13, 22] 125% | viability [13, 23] 126% | viability [13, 24] 108% | viability [13, 26] 111% | viability [13, 27] 124% | viability [13, 28] 110% | viability [13, 29] 102% | viability [13, 30] 123% | viability [13, 31] 141% | viability [13, 33] 108% | viability [13, 34] 122% | viability [13, 35] 129% | viability [13, 36] 113% | viability [13, 37] 106% | viability [13, 38] 117% | viability [13, 39] 135% | viability [13, 40] 109% | viability [13, 41] 102% | viability [13, 42] 122% | viability [13, 43] 139% | viability [13, 44] 109%

CC(C)NC[C@@H](C(=O)N1CCN(c2ncnc3c2[C@H](C)C[C@H]3O)CC1)c1ccc(Cl)cc1
active: AC50 [4] 11.8 µM | AC50 [5] 23.5 µM | AC50 [6] 7.43 µM | AC50 [7] 4.68 µM | AC50 [8] 5.25 µM | AC50 [9] 2.64 µM

Cc1ccc(NC(=O)Nc2cc(C(F)(F)F)ccc2F)cc1Nc1ccc2c(c1)NC(=O)/C2=C\c1ccc[nH]1
active: AC50 [4] 18.7 µM | AC50 [5] 18.7 µM | AC50 [6] 4.18 µM | AC50 [7] 8.33 µM | AC50 [8] 6.61 µM | AC50 [9] 3.72 µM | AC50 [10] 10.5 µM | IC50 [2] 9.34 µM

Cc1cc(Nc2nc(N[C@@H](C)c3ncc(F)cn3)ncc2Cl)n[nH]1
active: AC50 [4] 16.6 µM | AC50 [5] 9.35 µM | AC50 [6] 13.2 µM | AC50 [7] 1.48 µM | AC50 [8] 0.661 µM | AC50 [9] 9.35 µM | AC50 [10] 0.934 µM | IC50 [2] 1.48 µM | viability [13, 14] 99.3% | viability [13, 16] 91% | viability [13, 17] 91.4% | viability [13, 20] 92.4% | viability [13, 21] 97.8% | viability [13, 25] 99.3% | viability [13, 29] 99.8% | viability [13, 32] 96.5% | viability [13, 34] 97.7% | viability [13, 36] 85.8% | viability [13, 37] 99.9% | viability [13, 38] 78.7% | viability [13, 40] 80.1% | viability [13, 41] 86.6% | viability [13, 42] 46.6% | viability [13, 43] 55.9% | viability [13, 44] 30.7% | viability [13, 45] 24.9%
inactive: viability [13, 15] 105% | viability [13, 18] 112% | viability [13, 19] 112% | viability [13, 22] 106% | viability [13, 23] 115% | viability [13, 24] 102% | viability [13, 26] 112% | viability [13, 27] 102% | viability [13, 28] 101% | viability [13, 30] 102% | viability [13, 31] 104% | viability [13, 33] 101% | viability [13, 35] 102% | viability [13, 39] 101%
